Screening results as filed in PubChem BioAssay.
TDP1 cell noCPT: qHTS for Inhibitors of human tyrosyl-DNA phosphodiesterase 1 (TDP1): qHTS in cells in absence of CPT; DT40 Tdp1-/- hTDP1 cells, no CPT, ATP luminescence, 48 h; Potency, µM (titrated, usually from 46.2 µM), for the others: at the highest dose activity change, negative = growth inhibition, actives largely listed as inhibitors; 420,000 compounds, 15% hits; note: nearly all actives have a fitted effect of over 55% in size
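Growth of hTDP1-complemented DT40 Tdp1-knockout cells is measured by ATP luminescence after at least 48 hr compound exposure at 37 °C, with DMSO substituting for the 20 nM CPT used in the parallel screen.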
HT1080 IDH1KD tx: toxicity to HT-1080 IDH1 knockdown cells (counter line) | HT-1080 IDH1 knockdown viability, ATP luminescence, 48 h | 360,000 compounds, 2% hits | AID 686971 | Potency, µM (doses to about 46.1 µM), without a hit: top-dose activity, negative = toxicity, most hits filed as cytotoxic;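 note: 0% = DMSO wells and -100% = cell-free medium wells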
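Knockdown cells (IDH1KD HT-1080) received compounds 2 h after plating at 750 cells/well and were kept 48 h at 37 °C in 5% FBS RPMI. A CellTiter-Glo luminescence read gave % activity for curve fitting.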
KB-3-1 tox: KB-3-1 parental cell cytotoxicity | Potency, µM (series often up to 46.1 µM), actives largely listed as cytotoxic | KB-3-1 viability, CellTiter-Glo ATP luminescence, 72 h | 400,000 compounds, 1.4% hits; note: nearly all actives have a fitted effect of over 60% in size
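Viability of parental KB-3-1 cells, measured by CellTiter-Glo luminescence, followed a 72 h incubation at 37 °C with pinned compounds in phenol-red-free DMEM containing 10% FBS.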
HT1080NT lethal: kills 2HG-producing HT-1080-NT fibrosarcoma cells; HT-1080-NT fibrosarcoma viability, CellTiter-Glo ATP luminescence, 48 h; Potency, µM (titrated, usually from 46.1 µM), inactives show top-dose activity, negative = less viability, hits mostly cytotoxic; 360,000 compounds, 1.6% hits; AID 686970;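 note: NT is the 2HG producing partner of a matched IDH1 knockdown line; 0% = DMSO-treated cells and -100% = media-only wells without cells; nearly all actives have a fitted effect of over 55% in size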
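Viability of the 2HG-overproducing fibrosarcoma line after 48 hours of compound exposure at 37 degrees C was determined by luminescence with CellTiter-Glo, and concentration-effect curves were then fitted and categorized.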
DT40 TDP1 CPT: growth inhibition of DT40 Tdp1-/-;hTDP1 cells with camptothecin (screen for TDP1 inhibitors) | chicken DT40 Tdp1-/-;hTDP1 cells + 20 nM CPT, ATP luminescence, 48 h | Potency, µM (highest dose often 46.2 µM), inactives show top-dose activity change, negative = growth inhibition, most hits filed as inhibitors | 420,000 compounds, 12% hits; note: nearly all actives have a fitted effect of over 55% in size
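Cell growth measured by CellTiter-Glo luminescence after a minimum 48 h, 37 C compound exposure with 20 nM CPT in Tdp1-knockout DT40 cells stably expressing hTDP1, seeded 400/well; qHTS titration format.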
KB-V1 cytotox: kills drug-selected multidrug resistant KB-V1 cells | KB-V1 MDR cells viability, CellTiter-Glo, 72 h | 400,000 compounds, 3.4% hits | Potency, µM (series often up to 46.1 µM), hits mostly cytotoxic | AID 1347076; note: nearly all actives have a fitted effect of over 60% in size
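Luminescent ATP read-out (CellTiter-Glo, 10 min) measures survival of drug-selected KB-V1 MDR cells after 72 h, 37 degrees C compound exposure. Medium: phenol-red-free DMEM, 10% FBS. Values from fitted concentration-response curves.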
Starred values were filed as active, the others as inactive; i = inactive; ? = inconclusive; . = no result shown; ! = not confirmed by another sample; [ ] = remark or other dose. Only some compounds are listed: those with a hit (about 19% of all), similar ones and a draw of the others. Calls come from the whole dose curve; as a rule, active = well fitted curve in the direction sought with a large enough effect; inconclusive = small, poorly fitted or top-dose-only effect, or another doubt; inactive = no such curve, though single readings can be large; an effect the other way counts as inactive or inconclusive. Unless noted, % is set by controls: 0 for no effect and ±100 for the full control effect; potency is the fitted concentration of half-maximal effect.

SMILES	TDP1 cell noCPT	HT1080 IDH1KD tx	KB-3-1 tox	HT1080NT lethal	DT40 TDP1 CPT	KB-V1 cytotox
O=C(CN1C(=O)COc2ccc(S(=O)(=O)N3CCOCC3)cc21)Nc1cccc(Cl)c1	?	1.1%	i	3.4%	-15.9%	i
COc1ccc(N2C(=O)/C(=C/c3cccs3)NC2=S)cc1	5.8µM*	8.3%	i	-6.8%	1.46µM*	?
Nn1c(SCC(=O)Nc2c(Cl)cccc2Cl)nncc1=O	-0.9%	10.0%	i	-2.6%	18.1%	i
CCCCCN(C(=O)CCC(=O)OCc1cccc(C)c1)c1c(N)n(CCCC)c(=O)[nH]c1=O	?	-14.9%	i	-0.1%	20.6µM*	i
CC(C)NC(=S)NC(c1ccccc1)(c1ccccc1)c1ccccc1	23.1µM*	-8.0%	?	-12.6%	?	?
O=C(N[C@H]1CCC(=O)N([C@H](CSc2ccccc2)Cc2ccccc2)CC1)OCc1ccccc1	20µM*	-11.5%	?	-9.2%	?	18.4µM*!
COc1cccc(CNC(=O)C2CCN(C(=O)N3CCOc4ccc(Cl)cc43)CC2)c1OC	20.6µM*	.	i	.	?	i
COc1cccc(C(CNC(=O)C2CCN(C(=O)Nc3ccccc3)CC2)N(C)C)c1 (configuration not stated)	-2.1%	6.3%	i	4.5%	8.2%	i
CCOc1ccc(NC2=C(OC)C(=O)c3ccccc3C2=O)cc1	?	-16.4%	i	-11.6%	20.6µM*	?
CCN(CC)CCC(=O)Nc1cccc2c1C(=O)c1ccccc1C2=O	10.3µM*	14.6µM*	?	18.4µM*	11.6µM*	18.4µM*
CCS(=O)(=O)C(C)(CCl)C(=O)Nc1ccc(C(=O)OC)cc1 (configuration not stated)	?	19.8%	i	15.0%	-20.6%	i
COCCCNC(=O)/C(C#N)=C/c1c(N2CCN(c3ccc(OC)cc3)CC2)nc2c(C)cccn2c1=O	14.6µM*	-8.3%	i	-1.3%	23.1µM*	?
O=C1CC(c2ccccc2)Oc2cc(O)cc(O)c21 (configuration not stated)	-26.1%	7.5%	i	7.4%	-20.0%	i
O=C(OCCOCCN=C1NS(=O)(=O)c2ccccc21)c1ccccc1Br	-14.8%	1.6%	i	1.4%	-2.0%	i
CN(C)c1ccc(/C=N/NC(=O)c2ccccc2Cl)cc1	7.31µM*	8.2µM*	?	11.6µM*	5.8µM*	?
CCNC(=O)C1(C)CCN(C(=O)c2ccc(N(C)C)cc2)C1 (configuration not stated)	4.2%	26.8%	i	24.6%	3.4%	i
COc1ccc(OC)c(NC(=O)CSc2nnc(NC(=O)c3ccco3)s2)c1	-7.5%	-4.5%	i	-5.0%	-23.9%	i
COc1ccccc1CN1CCC2(CCC(CNC(=O)c3ccccc3N(C)C)O2)CC1 (configuration not stated)	?	.	.	.	-12.1%[9.04 µM]	.
C/C=C(\C)C(=O)OC(C)(C)[C@H]1Cc2cc3ccc(=O)oc3cc2O1	?	-3.0%	i	-4.5%	23.1µM*	?
NC(=O)CSc1nc(C23CC4CC(CC(C4)C2)C3)nc2ccccc12	25.9µM*	-1.5%	i	-2.3%	?	i
Cc1ccc(N/C(C(Cl)=C(Cl)Cl)=C(/Cl)[N+](=O)[O-])c(C)c1	16.4µM*	-5.3%	i	-5.1%	23.1µM*	i
Cc1cccc(NS(=O)(=O)c2ccc(C)c(C(=O)NC3CCN(Cc4ccccc4)CC3)c2)c1	?	-10.5%	i	-9.6%	?	i
COC(=O)Nc1ccc(S(=O)(=O)N2CCCc3ccccc32)cc1	2.31µM*	1.41µM*	1.46µM*	8.91µM*	2.59µM*	1.16µM*
CC1CCN(S(=O)(=O)c2ccc3c(c2)oc(=O)n3CC(=O)O)CC1	-8.8%	.	.	.	-5.0%	.
CCN(CC)CCNC(C(=O)Nc1cccc(C(C)=O)c1)c1ccccc1 (configuration not stated)	?	15.0%	i	23.0%	11.5%	i
SMILES	TDP1 cell noCPT	HT1080 IDH1KD tx	KB-3-1 tox	HT1080NT lethal	DT40 TDP1 CPT	KB-V1 cytotox
CC1=C(C(=O)Nc2ccc(C)cc2C)C(c2ccc([N+](=O)[O-])cc2)n2ncc(C(=O)Nc3ccc(F)cc3)c2N1 (configuration not stated)	8.2µM*	.	.	.	8.2µM*	.
CCOC(=O)c1sc(NC(=O)c2c(-c3ccccc3)c(-c3ccccc3)nn(C)c2=O)nc1C	16.4µM*	.	.	.	?	.
CC1(c2nc3ccccc3[nH]2)CCC(=O)N1Cc1ccccn1 (configuration not stated)	9.4%	16.8%	i	11.8%	-0.8%	i
Cc1ccc(C)c(SCC(=O)OC/C(O)=C(\C#N)c2nc3ccccc3[nH]2)c1	?	-20.5%	i	-27.7%	?	i
COc1ccccc1C(=O)NNC(=O)C1CC=CCC1 (configuration not stated)	1.8%	-0.5%	i	-4.2%	-16.3%	i
Cc1ccc(CNC(=O)C2CCN(c3ncnc4c3nc3n4CCCCC3)CC2)cc1	4.1%	.	.	.	12.2%	.
O=C(N/N=C/c1ccco1)c1cc(-c2ccc3ccccc3c2)n[nH]1	23.1µM*	?	i	?	13µM*	i
Cc1nc2ccc(C(=O)N(C)Cc3ccccc3)cn2c1N(C)C(=O)CCc1ccccc1	-10.8%	27.9%	i	1.0%	?	i
CCOc1ccc(CNc2ncc(-c3ccccc3)n2C)cc1	?	-11.7%	i	-12.2%	-19.6%	i
Cc1ccc(Cn2c(CNS(=O)(=O)c3ccc(F)c(Cl)c3)nc3cccnc32)cc1	-37.0%	.	.	.	-15.1%	.
Cc1ccc(C(=O)C(C)OC(=O)c2cc3cc([N+](=O)[O-])ccc3oc2=O)cc1 (configuration not stated)	-2.2%	11.2µM*	i	-15.4%	-2.4%	i
COc1ccc(CNC2CC(=O)N(C)C2=O)cc1 (configuration not stated)	-6.2%	1.8%	i	13.1%	-7.8%	i
CCOC(=O)n1c(=O)n(Cc2ccc(OC)cc2)c2ccccc21	16.4µM*	?	16.4µM*	14.6µM*	?	?
NC(=O)C1(N2CCCCC2)CCN(c2ccc3nnc(-c4ccccc4)n3n2)CC1	?	-8.7%	i	-0.8%	-25.9%	i
CCCCNC(=O)c1c(O)c2cccc3c2n(c1=O)CCC3	?	4.1%	i	7.8%	5.7%	i
